From PubChem BioAssay (NCI)
The panel holds about 79,000 compounds, 15% with a hit somewhere; the sample as a whole holds those more often. Rule as the data show it: active = growth inhibition above about 70%; inactive = the rest.

How the values were obtained:
[1] = NCI Yeast Anticancer Drug Screen. Data for the rad50 strain (AID 155);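 also: 0% = growth of vehicle-only cultures of the same strain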; conditions: S. cerevisiae rad50 strain growth inhibition, stronger effect = higher value; at 50.0 µM unless noted
Summary of the method: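 Readout: growth inhibition relative to vehicle-treated cultures. Compound exposure was carried out in a genetically defined yeast strain deficient in DNA damage repair.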

[2] = NCI Yeast Anticancer Drug Screen. Data for the mec2-1 strain (AID 157); conditions: S. cerevisiae mec2-1 strain, stronger effect = higher value; at 50.0 µM unless noted
Summary of the method: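 Readout is yeast growth inhibition, normalised to vehicle-treated controls, in the mec2-1 strain exposed to compound.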

[3] = NCI Yeast Anticancer Drug Screen. Data for the sgs1 mgt1 strain (AID 161);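 also: 0% = growth of cultures given vehicle only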; conditions: S. cerevisiae sgs1 mgt1 strain, stronger effect = higher value; at 50.0 µM unless noted
Summary of the method: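 Yeast cells carrying a defined DNA-repair defect were exposed to test compounds. Growth inhibition was measured relative to vehicle-treated controls.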

[4] = NCI Yeast Anticancer Drug Screen. Data for the cln2 rad14 strain (AID 165);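 also: 0% = growth equal to vehicle treated cultures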; conditions: S. cerevisiae cln2 rad14 strain, stronger effect = higher value; at 50.0 µM unless noted
Summary of the method: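 Relative to vehicle controls, growth inhibition of compound-treated cln2 rad14 yeast was recorded.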

[5] = NCI Yeast Anticancer Drug Screen. Data for the bub3 strain (AID 167); conditions: S. cerevisiae bub3 mutant strain, stronger effect = higher value; at 50.0 µM unless noted
Summary of the method: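 Readout: yeast growth inhibition, expressed relative to vehicle-only wells. The test organism is a mutant strain from a panel with lesions in DNA repair or checkpoint genes.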

[6] = NCI Yeast Anticancer Drug Screen. Data for the mlh1 rad18 strain (AID 175); conditions: S. cerevisiae mlh1 rad18 strain growth inhibition, stronger effect = higher value; at 50.0 µM unless noted
Summary of the method: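 Test agents were incubated with a yeast strain of defined genotype (DNA damage repair defect). Inhibition of growth was derived by comparison with vehicle-exposed cultures.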

Measured: growth inhibition

Cn1nc(-c2ccccc2)c(C(=O)/C=C/c2ccccc2)c(N2CCCCC2)c1=O
inactive: [1] -27.9% | [2] -11.6% | [3] -11.5% | [4] 3% | [5] 27% | [6] -27.8%

Cc1ccc(C)n1-n1c(Cc2ccccc2)n[nH]c1=O
inactive: [1] -21.8% | [2] -19.3% | [3] -15.1% | [4] 2.75% | [5] -31.8% | [6] -12.7%

OC1(C2(O)CCCC2)CCCC1
inactive: [1] 14.1% | [2] 8.4% | [3] 22% | [4] 6.75% | [5] 18% | [6] 12.8%

O=C1C(Br)=C[C@H]2C3C=CC(Br)(C3=O)[C@@H]12 (stereo not given in full)
inactive: [1] 20.8% | [2] 14.9% | [3] 14.9% | [4] 25.2% | [5] 15.6% | [6] 23.6%

CCN(CC)C(=O)Oc1cccc(NC(=O)OC)c1
inactive: [1] 16% | [2] 47.2% | [3] 29.4% | [4] 16.1% | [5] 49.2% | [6] 33.4%
